In PubChem BioAssay (EPA / NIEHS):
Some structures have more than one record in an assay (separate samples or runs), and their calls can disagree. Activity calls are given as the source filed them. Rule for the calls: active = hit-call score of the fitted dose curve at least 0.9, where 1 is the maximum; inactive = score below 0.9.

Columns and labels:
[1] = ATG_CRE_CIS: Attagene CIS-FACTORIAL HepG2 Assay for human cAMP Responsive Element (CRE) binding protein 3 (AID 2282926); details: HepG2 CRE cis-reporter, Attagene multiplexed mRNA; actives raise or lower the signal
Procedure, shortened: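 We dosed HepG2 cells bearing multiple cis-promoter reporter units for 24 h and measured reporter mRNA by RT-PCR with capillary electrophoresis detection. Bidirectional concentration-response fitting used DMSO as negative control.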

[2] = molecular target: CCAAT/enhancer-binding protein beta (Homo sapiens) (UniProt P17676); test: ATG_C_EBP_CIS: Attagene CIS-FACTORIAL HepG2 Assay for human CCAAT/Enhancer Binding Protein (C/EBP) beta (AID 2282927); details: HepG2 Attagene cis-factorial transcription factor reporter; actives raise or lower the signal
Procedure, shortened: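 Changes in reporter mRNA, rather than exogenous chimeric receptor activity, reflect native C/EBP signalling in transfected HepG2 cells dosed for 24 h; transcripts are detected by RT-PCR and capillary electrophoresis.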

[3] = ATG_CMV_CIS: Attagene CIS-FACTORIAL HepG2 Assay for human CMV (Internal Marker) (AID 2282928); details: HepG2 CMV promoter reporter, transcription factor profiling; actives raise or lower the signal;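 note: endpoint acts as a background internal control marker rather than a target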
Procedure, shortened: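 Endogenous transcription factor activity read in HepG2 via transfected cis-promoter reporter units. After 24 h dosing, reporter mRNA measured by RT-PCR/capillary electrophoresis; gain or loss of signal fit relative to DMSO.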

[4] = molecular target: Aryl hydrocarbon receptor (Homo sapiens) (UniProt P35869); test: ATG_Ahr_CIS: Attagene CIS-FACTORIAL HepG2 Assay for human Aryl Hydrocarbon Receptor (Ahr) (AID 2282930); details: HepG2 AhR cis-factorial reporter transcription; actives raise or lower the signal
Procedure, shortened: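 HepG2, transient MRTU (cis) transfection, 24 h exposure. RNA → cDNA → PCR → 6-FAM primer extension → HpaI 2 h 37 C → CE. Fit: bidirectional, DMSO baseline.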

[5] = ATG_AP_1_CIS: Attagene CIS-FACTORIAL HepG2 Assay for human Activator Protein 1 (AP-1) (AID 2282931); details: HepG2 Attagene cis-factorial AP-1 reporter mRNA; actives raise or lower the signal
Procedure, shortened: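 Fluorescence of labelled PCR fragments separated by capillary electrophoresis gives reporter mRNA levels. HepG2 with transfected cis-regulated reporter units, 24 h exposure; DMSO serves as baseline for bidirectional curve fits.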

[6] = ATG_AP_2_CIS: Attagene CIS-FACTORIAL HepG2 Assay for human Activator Protein 2 (AP-2) (AID 2282932); details: HepG2 AP-2 cis-reporter, Attagene transcription factor profiling; actives raise or lower the signal
Procedure, shortened: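 Step one: transient transfection of HepG2 with reporter transcription units. Step two: 24 h chemical exposure. Step three: RNA extraction, RT-PCR, labelled fragment analysis by capillary electrophoresis; DMSO serves as baseline.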

[7] = ATG_BRE_CIS: Attagene CIS-FACTORIAL HepG2 Assay for human Bone Morphogenetic Protein (BMP) Response Element (BRE) (AID 2282933); details: HepG2 BMP response element reporter, Attagene transcription factor profiling; actives raise or lower the signal
Procedure, shortened: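 A HepG2 multiplex reporter system measured inducible reporter mRNA 24 h post-dosing. Detection: RT-PCR, 6-FAM primer extension, HpaI digestion, capillary electrophoresis. Activity fitted bidirectionally relative to DMSO.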

[8] = molecular target: Transcription factor E2F1 (Homo sapiens) (UniProt Q01094); test: ATG_E2F_CIS: Attagene CIS-FACTORIAL HepG2 Assay for human E2F Transcription Factor 1 (AID 2282935); details: HepG2 Attagene cis-reporter, E2F reporter RNA transcripts; actives raise or lower the signal
Procedure, shortened: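 Total RNA from 24 h-treated, reporter-transfected HepG2 cells undergoes DNase I treatment, oligo(dT) reverse transcription, PCR and 6-FAM primer extension before capillary electrophoresis.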

[9] = ATG_E_Box_CIS: Attagene CIS-FACTORIAL HepG2 Assay for human Enhancer Box (E-box) (AID 2282936); details: HepG2 E-box cis-reporter transcription, actives raise or lower the signal
Procedure, shortened: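 DMSO served as negative control and baseline for bidirectional fitting. Human hepatoma HepG2 cells, transiently transfected with cis-reporter constructs, were dosed 24 h; reporter mRNA read by RT-PCR and capillary electrophoresis.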

[10] = ATG_M_61_CIS: Attagene CIS-FACTORIAL HepG2 Assay for M61 Transcription Factor (Internal Marker) (AID 2282937); details: HepG2 Attagene CIS-FACTORIAL M61 internal marker reporter; actives raise or lower the signal
Procedure, shortened: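 This endpoint serves as an internal background control within a multiplexed HepG2 cis-reporter panel. Cells are exposed for 24 h; reporter mRNA is amplified, fluorescently labelled and sized by capillary electrophoresis, with DMSO as negative control.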

[11] = ATG_EGR_CIS: Attagene CIS-FACTORIAL HepG2 Assay for human Early Growth Response 1 (EGR1) (AID 2282938); details: HepG2 Attagene CIS-FACTORIAL EGR reporter mRNA; actives raise or lower the signal
Procedure, shortened: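 HepG2, transient MRTU transfection (cis promoters), 24 h compound. RNA → RT (oligo-dT) → PCR → 6-FAM labelling → HpaI cut → CE fluorescence. Bidirectional fit, DMSO baseline.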

[12] = ATG_M_19_CIS: Attagene CIS-FACTORIAL HepG2 Assay for M19 Transcription Factor (Internal Marker) (AID 2282939); details: HepG2 Attagene CIS-FACTORIAL M19 internal marker reporter; actives raise or lower the signal
Procedure, shortened: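 Chemical-treated HepG2 (24 h) with MRTU constructs; reporter transcripts detected by fluorescent RT-PCR fragment analysis on capillary electrophoresis. Internal background marker, DMSO as baseline.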

[13] = ATG_Ets_CIS: Attagene CIS-FACTORIAL HepG2 Assay for human Erythroblast Transformation Specific (ETS) (AID 2282941); details: HepG2 ETS cis-reporter transcription, actives raise or lower the signal
Procedure, shortened: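 Steps: transfect HepG2 with multiple reporter units; treat compound 24 h; isolate RNA, DNase-treat, reverse-transcribe; PCR-amplify, label with 6-FAM, digest with HpaI; separate by capillary electrophoresis. Activity fitted both directions versus DMSO.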

[14] = molecular target: Hepatocyte nuclear factor 3-beta (Homo sapiens) (UniProt Q9Y261); test: ATG_FoxA2_CIS: Attagene CIS-FACTORIAL HepG2 Assay for human Forkhead box A2 (FOXA2) (AID 2282942); details: HepG2 cis-reporter transcription factor activity, 24 h; actives raise or lower the signal
Procedure, shortened: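 Cells: HepG2, transient multiplex reporter transfection. Exposure 24 h. Detection: reporter-specific RT-PCR, fluorescent labelling, restriction digest, capillary electrophoresis. Analysis: bidirectional curve fit, DMSO as negative control.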

[15] = ATG_FoxO_CIS: Attagene CIS-FACTORIAL HepG2 Assay for human Forkhead box O (FoxO) (AID 2282943); details: HepG2 Attagene cis-reporter, FoxO element, mRNA; actives raise or lower the signal
Procedure, shortened: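 Human hepatoma HepG2 cells carry transiently introduced reporter transcription units controlled by cis promoter elements. Chemical treatment lasted 24 h, and mRNA signal was compared with DMSO.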

[16] = ATG_GLI_CIS: Attagene CIS-FACTORIAL HepG2 Assay for human Zinc Finger Protein GLI1 (AID 2282945); details: HepG2, Attagene cis-factorial reporter mRNA, GLI element; actives raise or lower the signal
Procedure, shortened: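 Bidirectional curve fits relative to DMSO, using reporter mRNA levels from RT-PCR plus capillary electrophoresis. Cells were HepG2 transiently carrying cis-regulated reporter constructs, harvested 24 h after dosing.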

[17] = molecular target: Retinoic acid receptor alpha (Homo sapiens) (UniProt P10276); test: ATG_DR5_RAR_CIS: Attagene CIS-FACTORIAL HepG2 Assay for human Retinoic Acid Receptor Alpha (RARE), DR5 submotif (AID 2282934); details: HepG2 Attagene cis-factorial RARE DR5 reporter, mRNA; actives raise or lower the signal;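 for AC50: reporter responds to endogenous RAR alpha beta and gamma in HepG2 not RARA alone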
Procedure, shortened: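 HepG2, transient cis-reporter transfection, 24 h exposure. mRNA readout: RT-PCR, FAM label, HpaI cut, capillary electrophoresis. DMSO baseline, gain/loss fitting.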

[18] = ATG_ERE_CIS: Attagene CIS-FACTORIAL HepG2 Assay for Estrogen Response Element (ERE) (AID 2282940); details: HepG2 ERE cis-reporter, Attagene RNA transcript; actives raise or lower the signal
Procedure, shortened: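 Human liver cells (HepG2) bearing transiently transfected, promoter-regulated reporter units were exposed 24 h. Reporter mRNA induction was detected by capillary electrophoresis of labelled RT-PCR products and fitted bidirectionally to DMSO.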

[19] = ATG_GATA_CIS: Attagene CIS-FACTORIAL HepG2 Assay for human GATA Binding Protein (AID 2282944); details: HepG2 GATA cis-element reporter, Attagene multiplex mRNA; actives raise or lower the signal
Procedure, shortened: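 Transfected cis-reporter HepG2 cells were treated with chemicals for 24 hours. Total RNA was then converted to cDNA, amplified with reporter-specific primers and analysed by fluorescent capillary electrophoresis, using DMSO-treated wells as baseline.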

[20] = ATG_DR4_LXR_CIS: Attagene CIS-FACTORIAL HepG2 Assay for human Liver X Receptor (LXR), DR4 submotif (AID 2282929); details: HepG2 Attagene DR4 cis-reporter, mRNA transcription; actives raise or lower the signal
Procedure, shortened: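 Endogenous factor activity at a DR4 cis-element is read as reporter mRNA in transiently transfected HepG2 cells. Exposure lasts 24 h; transcripts are amplified, fluorescently labelled and sized by capillary electrophoresis, with DMSO as baseline.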

Measured: AC50

Chain of Transcription factor E2F1 (Homo sapiens) (Q01094 whole entry, looked up): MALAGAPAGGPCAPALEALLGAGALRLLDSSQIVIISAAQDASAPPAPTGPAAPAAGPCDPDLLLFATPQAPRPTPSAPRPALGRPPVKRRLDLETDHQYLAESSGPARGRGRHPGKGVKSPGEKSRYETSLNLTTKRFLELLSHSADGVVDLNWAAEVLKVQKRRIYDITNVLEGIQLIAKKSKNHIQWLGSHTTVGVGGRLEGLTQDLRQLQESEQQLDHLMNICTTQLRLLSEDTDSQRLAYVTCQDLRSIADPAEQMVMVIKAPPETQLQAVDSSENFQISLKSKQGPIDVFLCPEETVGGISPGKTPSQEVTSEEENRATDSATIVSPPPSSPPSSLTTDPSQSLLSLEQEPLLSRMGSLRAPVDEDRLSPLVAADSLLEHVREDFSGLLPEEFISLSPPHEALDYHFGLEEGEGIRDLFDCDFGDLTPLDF
Chain of CCAAT/enhancer-binding protein beta (Homo sapiens) (P17676 whole entry, looked up): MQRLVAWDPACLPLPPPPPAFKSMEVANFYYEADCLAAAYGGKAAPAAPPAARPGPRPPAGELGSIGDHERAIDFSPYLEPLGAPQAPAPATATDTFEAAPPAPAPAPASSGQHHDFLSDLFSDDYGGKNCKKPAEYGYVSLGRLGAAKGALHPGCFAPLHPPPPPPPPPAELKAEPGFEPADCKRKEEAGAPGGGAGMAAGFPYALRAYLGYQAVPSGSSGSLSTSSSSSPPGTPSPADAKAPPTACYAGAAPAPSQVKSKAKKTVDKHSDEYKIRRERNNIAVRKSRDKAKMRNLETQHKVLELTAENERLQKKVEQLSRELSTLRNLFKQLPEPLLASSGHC
Chain of Hepatocyte nuclear factor 3-beta (Homo sapiens) (Q9Y261 whole entry, looked up): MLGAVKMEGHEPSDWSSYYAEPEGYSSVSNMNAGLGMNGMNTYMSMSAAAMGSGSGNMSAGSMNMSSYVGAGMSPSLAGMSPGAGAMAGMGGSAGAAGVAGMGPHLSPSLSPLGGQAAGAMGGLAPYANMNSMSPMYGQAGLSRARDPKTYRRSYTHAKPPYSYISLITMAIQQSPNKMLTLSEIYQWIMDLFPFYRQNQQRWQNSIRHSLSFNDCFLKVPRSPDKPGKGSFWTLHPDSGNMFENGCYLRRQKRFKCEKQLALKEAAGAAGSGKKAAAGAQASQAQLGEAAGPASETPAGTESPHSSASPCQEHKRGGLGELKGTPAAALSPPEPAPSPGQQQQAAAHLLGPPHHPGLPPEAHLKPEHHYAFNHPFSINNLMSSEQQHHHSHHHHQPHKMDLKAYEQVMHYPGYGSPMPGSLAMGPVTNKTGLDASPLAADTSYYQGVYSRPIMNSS
Chain of Aryl hydrocarbon receptor (Homo sapiens) (P35869 whole entry, looked up): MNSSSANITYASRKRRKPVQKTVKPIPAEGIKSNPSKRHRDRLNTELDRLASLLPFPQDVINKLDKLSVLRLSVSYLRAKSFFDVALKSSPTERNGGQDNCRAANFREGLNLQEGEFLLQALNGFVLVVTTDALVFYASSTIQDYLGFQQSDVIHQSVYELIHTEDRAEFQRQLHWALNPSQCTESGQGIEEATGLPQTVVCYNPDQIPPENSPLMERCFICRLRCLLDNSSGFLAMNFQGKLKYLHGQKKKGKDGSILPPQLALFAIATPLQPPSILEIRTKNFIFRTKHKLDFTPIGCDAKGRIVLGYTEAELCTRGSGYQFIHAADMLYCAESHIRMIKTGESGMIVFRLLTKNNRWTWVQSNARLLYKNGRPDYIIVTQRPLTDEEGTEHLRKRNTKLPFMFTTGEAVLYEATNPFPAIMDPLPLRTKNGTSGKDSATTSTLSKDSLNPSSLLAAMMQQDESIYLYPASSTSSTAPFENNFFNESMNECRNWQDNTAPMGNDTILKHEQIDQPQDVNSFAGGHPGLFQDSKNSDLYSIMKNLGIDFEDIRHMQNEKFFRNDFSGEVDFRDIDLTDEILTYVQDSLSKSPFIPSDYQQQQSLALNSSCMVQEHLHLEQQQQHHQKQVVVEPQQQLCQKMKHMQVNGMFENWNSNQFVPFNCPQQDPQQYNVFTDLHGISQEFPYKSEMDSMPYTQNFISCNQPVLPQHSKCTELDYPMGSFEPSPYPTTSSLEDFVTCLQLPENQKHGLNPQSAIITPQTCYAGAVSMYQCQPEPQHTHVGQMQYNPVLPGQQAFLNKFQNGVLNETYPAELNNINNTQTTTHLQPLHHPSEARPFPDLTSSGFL
Chain of Retinoic acid receptor alpha (Homo sapiens) (P10276 whole entry, looked up): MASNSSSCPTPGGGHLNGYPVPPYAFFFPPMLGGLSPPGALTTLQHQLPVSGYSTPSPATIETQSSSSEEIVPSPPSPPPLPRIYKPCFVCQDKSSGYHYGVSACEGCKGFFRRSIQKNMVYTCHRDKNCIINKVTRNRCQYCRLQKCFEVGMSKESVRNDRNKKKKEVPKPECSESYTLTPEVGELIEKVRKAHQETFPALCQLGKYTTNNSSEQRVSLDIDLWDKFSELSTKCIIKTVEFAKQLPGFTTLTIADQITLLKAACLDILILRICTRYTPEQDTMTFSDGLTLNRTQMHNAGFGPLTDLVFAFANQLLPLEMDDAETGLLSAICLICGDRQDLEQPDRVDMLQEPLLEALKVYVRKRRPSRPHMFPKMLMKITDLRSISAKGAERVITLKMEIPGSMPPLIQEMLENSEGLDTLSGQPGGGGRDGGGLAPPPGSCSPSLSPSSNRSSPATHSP

Cc1ncc(CO)c(CO)c1O
not listed: [17] | [18] | [19] | [20]
inactive: all other assays above

CC1=CC(=O)/C(=C(/C)O)C(=O)O1
not listed: [4] | [15] | [20]
inactive: all other assays above

CN(C)c1ccc(C(=C2C=CC(=[N+](C)C)C=C2)c2ccc(N(C)C)cc2)cc1
active: [2] 4.56 µM | [5] 2.23 µM | [17] 2.58 µM | [9] 2.88 µM | [11] 2.23 µM | [18] 1.01 µM
not listed: [19] | [20]
inactive: all other assays above

O=CCCCC=O
not listed: [4] | [15] | [17] | [19] | [20]
inactive: all other assays above

CCCCCCCCOc1ccc(C(=O)c2ccccc2)c(O)c1
active: [4] 59.1 µM
not listed: [6] | [15] | [20]
inactive: all other assays above

CCCCCCCCCC(=O)O
not listed: [4] | [6] | [15] | [18]
inactive: all other assays above

CCN(Cc1cccc(S(=O)(=O)O)c1)c1ccc(C(=C2C=CC(=[N+](CC)Cc3cccc(S(=O)(=O)O)c3)C=C2)c2ccccc2S(=O)(=O)[O-])cc1
not listed: [15] | [20]
inactive: all other assays above

Cc1cc2c(cc1C(F)(F)F)N(C(=O)Nc1ccc(Oc3cccnc3C)nc1)CC2
active: [17] 0.967 µM
not listed: [6] | [19] | [20]
inactive: all other assays above

O=C(Nc1ccc(Cl)cc1)Nc1ccc(Cl)c(Cl)c1
active: [1] 4.04 µM | [5] 10.5 µM | [7] 5.32 µM
not listed: [15] | [20]
inactive: all other assays above

C[C@]12CC[C@@H]3c4ccc(O)cc4CC[C@H]3[C@@H]1CCC2=O
active: [5] 24.5 µM
inactive: [1] | [2] | [3] | [20] | [5] | [6] | [7] | [8] | [9] | [10] | [11] | [12] | [13] | [14] | [15] | [16]

Cc1cccc2ccccc12
active: [18] 76.8 µM
inactive: [1] | [2] | [3] | [4] | [5] | [7] | [17] | [8] | [9] | [10] | [11] | [12] | [18] | [13] | [14] | [16]

O=c1ccc2ccccc2o1
not listed: [6] | [20]
inactive: all other assays above

CCCOC(=O)c1cc(O)c(O)c(O)c1
active: [3] 58.6 µM | [8] 169 µM | [18] 12.4 µM
not listed: [15] | [19] | [20]
inactive: all other assays above

c1ccc(C[n+]2cccc3ccccc32)cc1
active: [3] 100 µM | [4] 69.6 µM | [5] 41.1 µM | [18] 74.1 µM
not listed: [6] | [15] | [20]
inactive: all other assays above
